Experimental data reported in PubChem BioAssay AID504848 (National Center for Advancing Translational Sciences (NCATS), 2011).
The whole screen tested about 2,300 compounds, of which about 1,400 (61%) were called active. Roughly 29% stayed inconclusive and do not appear here. So high a share suggests a set chosen from earlier hits. Some of the results follow. Unmarked numbers belong to inactive results. The call rests on the fitted dose curve; in most records, active means well fitted inhibition curve with a large enough effect; inconclusive means small, poorly fitted or top-dose-only effect, or effect the other way; inactive means no such curve, though single readings can be large or run the other way.

Experiment: Confirmation screen for delayed death inhibitors of the malarial parasite plastid, 96 hour incubation; further: nearly all actives have a fitted effect of over 60% in size
Conditions: P. falciparum luciferase growth in erythrocytes; series mostly up to 28.7 µM; activity change, negative = inhibition: at the top concentration
Method in brief: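 Two-generation (96 h, 37 C) exposure of P. falciparum carrying an integrated firefly luciferase reporter in erythrocytes, 0.1% parasitemia and 2% hematocrit final, Albumax-supplemented RPMI. Luminescence decrease measures growth inhibition.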
On the % scale 0 is the no-effect control and ±100 the full control effect; potency means the concentration at half of the fitted maximal effect.

SMILES	Potency	activity change, negative = inhibition
CN(CC(=O)Nc1ccc(Cl)cc1)C(=O)Cc1c(F)cccc1Cl	10 µM (active)	
CC(=O)/C=C1/C(=O)Nc2ccccc21	12.6 µM (active)	
CCCNC(=O)c1ccc(S(=O)(=O)c2ccc(OC)cc2)c([N+](=O)[O-])c1	5.01 µM (active)	
O=C(NC(=C(Cl)Cl)S(=O)(=O)c1ccc(Cl)cc1)c1ccccc1		-22.7%
O=C(NNc1ccnc2cc(Cl)ccc12)C1CCCCC1	0.282 µM (active)	
CCCc1cc(=O)oc2cc(OC(C)C(=O)NCc3ccccn3)c(Cl)cc12 (stereo not given)	15.8 µM (active)	
Cc1[nH]c2ccccc2c1/C=N/NC(=O)CNC(=O)Cc1ccccc1		-7.72%
CCOC(=O)c1cnc2c(C)c(Cl)ccc2c1NCCCN1CCOCC1	0.282 µM (active)	
O=C(CCC1CCCCC1)NCCN1C2=NC[C@H](Cc3ccccc3)N2C[C@H]1Cc1ccc(O)cc1	6.31 µM (active)	
O=C(C1CC1)N1CCc2cc(Br)cc(S(=O)(=O)NCc3ccco3)c21	11.2 µM (active)	
CCN(C(=O)c1cc2c(=O)n3ccccc3nc2n1CCCOC)C1CCCCC1	10 µM (active)	
CCOC(=O)c1ccc2c(c1)n(CC)c(/C=C/N(C)c1ccccc1)[n+]2CC	0.0891 µM (active)	
CC1CCC/C=C/C(=O)c2c(O)cc(O)cc2CC(=O)O1 (stereo not given)	5.01 µM (active)	
O=C(NC12CC3CC(CC(C3)C1)C2)c1ccc([N+](=O)[O-])o1	2.24 µM (active)	
COc1cc(CNC2CCCCCCC2)ccc1OCC(N)=O	12.6 µM (active)	
O=C(CCN1C(=O)c2ccccc2C1=O)C1=NN[C@@H]2C(=O)N(c3ccc(F)cc3)C(=O)[C@H]12		22.9%
CC(C)(C)NC(=O)CSc1nnc(-c2ccccc2)c(-c2ccccc2)n1	14.1 µM (active)	
Cc1ccc(CN(Cc2ccccn2)C(=O)Nc2ccc(C)c(C)c2)cc1	15.8 µM (active)	
COc1ccc(Cl)cc1NC(=O)C(C)NC(c1ccccc1)c1ccccc1 (stereo not given)	5.62 µM (active)	
Clc1cccc(Cl)c1C[n+]1ccc2ccccc2c1	1.26 µM (active)	
CCN(CC)S(=O)(=O)c1cc(NC(=O)C(C)OC(=O)c2[nH]c(C)c(C(C)=O)c2C)ccc1C (stereo not given)	1.78 µM (active)	
Oc1ccc(-c2n[nH]c(=S)n2-c2ccc3c(c2)OCCO3)c(O)c1	0.355 µM (active)	
CC(C)CC1c2[nH]c3ccccc3c2CCN1CCCn1cccn1 (stereo not given)	8.91 µM (active)	

SMILES	Potency	activity change, negative = inhibition
CC1=NNC(=O)/C1=C\c1cn(-c2ccccc2)nc1-c1cccs1	5.62 µM (active)	
O=C(c1cccc(Cl)c1)c1nn(-c2ccccc2)c(=O)cc1C(F)(F)F	6.31 µM (active)	
O=C(NC1CCN(Cc2ccccc2)CC1)C1CCN(c2nnc(-n3cccc3)s2)CC1	5.01 µM (active)	
CN1CCN(c2ncnc3c2c(-c2ccccc2)cn3-c2ccc(F)cc2)CC1	11.2 µM (active)	
N#Cc1cc(Oc2cccc3cccnc23)c(-n2nnc3ccccc32)cc1C#N	5.62 µM (active)	
O=C(/C=C/c1ccccc1Cl)c1ccc(O)cc1	10 µM (active)	
Nc1nonc1-n1nnc(C(=O)N/N=C/c2cccc(Cl)c2)c1-c1ccc2c(c1)OCO2	0.0708 µM (active)	
CC(C)N=C(NS(=O)(=O)c1ccccc1)C(Cl)(Cl)Cl	4.47 µM (active)	
CC(C)c1ccc(C(=O)Nc2nnc(S(=O)(=O)N3CCOCC3)s2)cc1	12.6 µM (active)	
CCN(CC)c1ccc(NC(=S)NC(=O)C2CCC2)cc1	11.2 µM (active)	
CCOc1ccc(S(=O)(=O)N2CCN(C(=O)CCOc3ccccc3C)CC2)cc1	11.2 µM (active)	
CC(NC(=O)CCl)c1ccccc1Br (stereo not given)	0.794 µM (active)	
COc1ccc(NS(=O)(=O)c2cc(OCC(N)=O)c(C)cc2Cl)cc1	5.01 µM (active)	
Cc1n[nH]c(=S)n(/N=C/c2ccccn2)c1=O		-15.7%
O=C(O)c1ccc(/C=N/NC(=O)c2ccc3c(c2)OCCO3)cc1		24%
Brc1ccc(/C=N/Nc2ncnc3c2cnn3Cc2ccccc2)cc1	3.55 µM (active)	
COc1cccc2sc(Nc3nnc(-c4ccccc4Cl)o3)nc12		-105%
CC(=O)OC[C@H]1O[C@@H](n2ncc(=O)[nH]c2=O)[C@H](OC(C)=O)[C@@H]1OC(C)=O		-11.2%
CCOC(=O)C1CCN(C(=O)C(=O)Nc2ccc3nc4n(c(=O)c3c2)CCCCC4)CC1	7.08 µM (active)	
O=C(Nc1ccc(C2=NCCN2)cc1)c1ccc(C(=O)Nc2ccc(C3=NCCN3)cc2)c(Cl)c1	0.0708 µM (active)	
Cc1ccc(S(=O)(=O)N2CCN(C(=O)c3ccc(Br)o3)CC2)c(C)c1	6.31 µM (active)	
CC(C)C[C@H](NC(=O)c1[nH]cnc1C(=O)N[C@@H](Cc1ccccc1)C(=O)OC(C)(C)C)C(=O)OC(C)(C)C	6.31 µM (active)	
CN(C)c1ccc(S(=O)(=O)N2CCCCC2)cc1NC(=O)C1=NN(c2ccccc2)C(=O)CC1	3.55 µM (active)	

SMILES	Potency	activity change, negative = inhibition
O=C(Nc1ccccc1SCC1CSc2nc3ccccc3c(=O)n21)c1ccccc1Cl (stereo not given)	11.2 µM (active)	
N#CC(C#N)=C1C=CC=CN1/C(=C\c1ccco1)C(=O)c1ccc(Cl)cc1	15.8 µM (active)	
Cc1ccc(S(=O)(=O)Nc2cccc3cccnc23)c([N+](=O)[O-])c1	3.98 µM (active)	
Cc1ccc(-c2csc3nc[nH]c(=O)c23)cc1		-26.9%
C[C@@H]1c2cccc(O)c2C(O)=C2C(=O)[C@@]3(O)C(O)=C(C(N)=O)C(=O)[C@@H](N(C)C)[C@@H]3[C@@H](O)[C@@H]21	2.51 µM (active)	
CC1CCN(C(=O)Cn2cc(C(=O)c3ccco3)c3ccccc32)CC1	14.1 µM (active)	
CCCCCCn1ccc(=N)cc1	3.55 µM (active)	
COc1cccc(NC(=O)[C@H](Cc2c[nH]c3ccccc23)NC(=O)[C@@H]2Cc3ccccc3CN2)c1	12.6 µM (active)	
CCN(CC(=O)Nc1c(F)cccc1F)C(=O)c1ccc(S(=O)(=O)NCc2ccco2)cc1		-12.1%
O=C(Nc1ccc(N2CCN(C(=O)c3ccccc3)CC2)cc1)c1ccc([N+](=O)[O-])o1	3.16 µM (active)	
Cc1ccc(N(Cc2ccco2)C(=O)c2ccc(N3CCCCC3)c([N+](=O)[O-])c2)cc1	10 µM (active)	
C(=C\c1nc(N2CCCCCC2)c2ccccc2n1)/c1ccccc1	6.31 µM (active)	
Cc1cccc(NC(=O)[C@H](Cc2c[nH]c3ccccc23)NC(=O)[C@@H]2Cc3ccccc3CN2)c1	10 µM (active)	
CCOC(=O)C1CCCN(Cc2ccc(OCc3ccccc3)c(OC)c2)C1 (stereo not given)	10 µM (active)	
COc1ccc(/C=C/C(=O)c2ccc([N+](=O)[O-])o2)cc1OC	11.2 µM (active)	
CCc1c(C(=O)NC2CCCc3ccccc32)[nH]c(C)c1C(C)=O (stereo not given)		-14.9%
O=[N+]([O-])c1ccc(-c2c(-c3ccccc3)ncc3ccc(F)cc23)cc1	12.6 µM (active)	
O=C(CSc1nc(-c2ccco2)cc(C(F)(F)F)n1)Nc1ccccc1C(F)(F)F	12.6 µM (active)	
CCOC(=O)C1(Cc2cccc(Cl)c2)CCCN(C(=O)C(C)(C)C)C1 (stereo not given)	15.8 µM (active)	
Cc1cccc(NC(=S)/N=C(\N)Nc2nc(C)c3ccccc3n2)c1	12.6 µM (active)	
CC1CCN(CCNC(=O)C2CCN(S(=O)(=O)c3cccc4nsnc34)CC2)CC1	7.94 µM (active)	
Cc1cccc(NC(=O)COC(=O)c2cccc3c2C(=O)c2ccccc2C3=O)c1C	12.6 µM (active)	
CN(C)S(=O)(=O)c1cc(NC(=O)C2=COCCO2)ccc1Cl	10 µM (active)	

SMILES	Potency	activity change, negative = inhibition
Cc1ccc(C(=O)NNc2c3ccccc3nc3ccccc23)cc1	10 µM (active)	
COc1ccc(NC(=S)N2CCC(Cc3ccccc3)CC2)cc1OC	12.6 µM (active)	
CC(C)(C)NC(=O)[C@H]1CN(Cc2cccnc2)CCN1C[C@@H](O)C[C@@H](Cc1ccccc1)C(=O)N[C@H]1c2ccccc2C[C@H]1O	3.98 µM (active)	
COc1ccccc1OCC(=O)NNc1c2ccccc2nc2ccccc12	5.01 µM (active)	
COc1ccc(C(=O)NC2CCCc3c2cnn3-c2cccc(C)c2C)o1 (stereo not given)	12.6 µM (active)	
S=C(NCc1ccncc1)Nc1ccc(Br)cc1Cl	12.6 µM (active)	
O=C(Cc1n[nH]c(=O)c2ccccc12)OCc1c(Cl)cccc1Cl		-5.11%
CCN(CC)c1ccc(/C=C/c2cccc[n+]2C)c(OC)c1	0.141 µM (active)	
CN(Cc1ccccc1Cl)C(=O)C1CCC(=O)N(CCc2cccc(F)c2)C1 (stereo not given)	7.94 µM (active)	
CCOc1cc(/C=C/c2cc(C(F)(F)F)[nH]c(=O)n2)ccc1O	14.1 µM (active)	
Cc1cc(C)n(Cc2ccc(C(=O)N/N=C/c3ccc(-c4ccc([N+](=O)[O-])cc4)o3)o2)n1	5.01 µM (active)	
CC1CCN(CCc2nc3cc(NS(=O)(=O)c4ccc(F)cc4)ccc3n2C)CC1	12.6 µM (active)	
Fc1ccccc1N1CCN(c2ncnc3[nH]ncc23)CC1		-3.78%
CCCNC(=O)c1nnsc1S(=O)(=O)c1ccc(Cl)cc1		-8.29%
O=C(Cn1c(=O)c(=O)n(Cc2ccccc2)c2ccc(Cl)cc21)Nc1cccc(F)c1	12.6 µM (active)	
CCCC(=O)N1CCN(c2ccc(NC(=O)c3ccc([N+](=O)[O-])o3)cc2)CC1	6.31 µM (active)	
COC(=O)[C@]1(CC(C)C)N[C@H](c2ccc(-c3ccc(F)cc3)c(OC)c2)[C@@H]2C(=O)N(C)C(=O)[C@@H]21	2 µM (active)	
COc1ccc(C)cc1-n1c(SCC(=O)Nc2cc(C)on2)nc2sc(C)c(C)c2c1=O	2 µM (active)	
Cc1c(NC(=S)NC(=O)C(C)(C)C)c(=O)n(-c2ccccc2)n1C		1.52%
Cc1[nH]c(=O)c(C(=O)/C=C/c2ccccc2F)c2c1CCCC2	5.62 µM (active)	
Cc1ccc(C(=O)NC2CCCC2)cc1S(=O)(=O)N1CCCCC1	8.91 µM (active)	
